Shown are actives, neighbours in structure and some others; about 3.3% of the full set was active somewhere.
697 NFkB inh = inhibitors of PMA/ionomycin-induced NF-kB reporter, 697 cells, primary screen, B-cell NF-kB inhibitor project, cell-based, luminescence, uHTS; 697 B-cell NF-kB luciferase reporter, 16 h; hit rate 0.33% among 330,000; inhibition, % at 4 µM; in the data active means inhibition above about 35%
SMARCA2 act = SMARCA2 (BRM) function activators, primary screen, cell-based, luminescence, high throughput; hit rate 1% among 370,000; AID 652017, 2013; MG213 cells, MMTV-luciferase reporter, dexamethasone, overnight; activation, % at 9.1 µM; in the data active means activation above about 7.8%;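 further: 0% = vehicle wells and 100% = reference activator wells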
Gli-Sufu antag = Gli-Sufu pathway antagonists, primary screen, luciferase luminescence, Sufu-KO-LIGHT cells, uHTS; hit rate 0.74% among 340,000; inhibition, % at 5 µM; Sufu-KO-LIGHT fibroblasts, Gli luciferase reporter luminescence;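 active means inhibition above about 55%, limit read from the data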;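 further: 0% = DMSO-treated cells and 100% = wells with medium but no cells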
esBAF inh = Bmi1 luciferase reporter increase in mESCs, primary screen, esBAF inhibitor project, mouse ES cells, Bmi1 luciferase knock-in, single point; 24 h; 100% = twice the neutral-well signal; reporter increase, % at 12.5 µM; hit rate 2% among 350,000; AID 602393, 2012; in the data active means activation above about 40%; inconclusive means no clear call, values can overlap the other calls;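 further: 0% = median of the plate's neutral control wells and 100% = double that signal; a rise in the Bmi1 reporter signal indicates esBAF inhibition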
Jurkat NFkB inh = inhibitors of induced NF-kB luciferase reporter, primary screen, TCR NF-kB activation inhibitor project, cell-based, luminescence, uHTS; Jurkat, PMA/ionomycin-induced NF-kB luciferase reporter; inhibition, % at 4 µM; hit rate 0.53% among 330,000; AID 435003, 2010; in the data active means inhibition above about 50%
SMARCA2 act conf = SMARCA2 (BRM) function activators, confirmation, cell-based, luminescence, triplicate | shares compounds with SMARCA2 act | MG213 cells, MMTV-luciferase with dexamethasone, overnight; MG213 cells expressing E1A, Rb sequestered; DMSO wells 0%, reference activator 100% | AID 652260, 2013 | activation, % at 9.1 µM | hit rate 30% among 3,500;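 active means activation above its plate's cutoff, the mean activation of tested wells plus 3 SD, cut at about 7.9% in these data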
VP16 Luc act = GAL4-VP16 luciferase reporter activation, counter-screen for SMARCA2 (BRM) activator project, cell-based, pG5luc, luminescence, high throughput; hit rate 41% among 3,500; activation, % at 9.1 µM; shares compounds with SMARCA2 act; HEK293 GAL4-VP16 pG5luc reporter; scaled: DMSO wells 0%, SAHA wells 100%;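 active means activation above the solvent-only control well mean plus 3 SD, averaged across control plates, cut at about 5.2% in these data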
An asterisk follows results filed as active; ? = inconclusive; . = no result given.

SMILES	697 NFkB inh	SMARCA2 act	Gli-Sufu antag	esBAF inh	Jurkat NFkB inh	SMARCA2 act conf	VP16 Luc act
CC(C)NC(=O)Nc1ccc2c(c1)C(=O)N(C)[C@@H]1CC[C@@H](CC(=O)Nc3ccccc3)O[C@H]1CO2	.	.	.	-1.2	.	.	.
CN(C)c1ccc(C=C2C=Cc3ccccc32)cc1	.	9.3*	-80.6	-11.3	.	3.5	10.6*
C(=C\c1ccco1)/c1nc2ccccc2[nH]1	-2.8	0.5	.	.	11.2	.	.
CN1C(=O)c2cc(NC(=O)NCc3ccccc3)ccc2OC[C@@H]2O[C@@H](CC(=O)O)CC[C@H]21	.	.	.	0.4	.	.	.
O=C(c1ccccn1)N1C[C@@H]2[C@H](c3ccccc31)[C@H](CO)N2C(=O)CC1CC1	.	.	.	-3.4	.	.	.
Cc1noc(C)c1S(=O)(=O)Nc1ccc2c(c1)C(=O)N([C@@H](C)CO)C[C@H](C)[C@H](CN(C)C(=O)Nc1ccccc1)OCCCC[C@H](C)O2	.	.	.	3.0	.	.	.
O=C(Nc1nccs1)[C@H]1[C@H](CO)[C@H]2Cn3c(cccc3=O)[C@H]2N1C(=O)C1CC1	.	.	.	-7.6	.	.	.
O=C(NCCC1=CCCCC1)NC1CCCCC1	-161.7	8.7*	-6.0	16.0	-98.2	8.1*	8.7*
COc1nc(=O)n(C2C=CC(=O)O2)cc1F (configuration not stated)	.	15.5*	.	.	.	23.4*	5.7*
Cc1ccc(-c2nc(CN3CCCCC3)cc(CN3CCCCC3)c2O)cc1	-17.0	8.2*	10.9	.	-16.0	3.4	2.1
O=c1c2c(nc3cc(-c4cccc(Cl)c4)[nH]n13)CCC2	-144.1	10.5*	-55.2	-6.4	-91.8	16.1*	13.0*
CC(C)NC(=O)Nc1ccc2c(c1)C(=O)N([C@@H](C)CO)C[C@@H](C)[C@@H](CN(C)C(=O)Nc1ccc3c(c1)OCO3)OCCCC[C@@H](C)O2	.	.	.	2.8	.	.	.
COc1ccc(CNC(=O)CN=C2NC(=O)C(c3ccccc3)(c3ccccc3)N2)cc1	-3.5	11.5*	3.5	.	0.6	-0.1	0.1
CC(=O)c1ccc(Sc2nnnn2-c2ccccc2)c([N+](=O)[O-])c1	-9.5	8.6*	1.6	.	2.1	7.5	1.8
COc1cc(/C=N/NC(=O)c2ccccn2)cc2c1OCO2	-34.2	16.9*	-52.8	.	-39.6	8.5*	8.5*
C[C@@H]1CN([C@H](C)CO)C(=O)c2cc(C#Cc3cccnc3)cnc2O[C@H]1CN(C)S(=O)(=O)c1ccccc1F	.	.	.	-11.7	.	.	.
CC1Cc2nc(SCC(=O)Nc3nccs3)n(Cc3ccccc3)c(=O)c2S1 (configuration not stated)	6.2	-0.8	-6.8	7.9	-12.3	.	.
O=C(CCn1c(=O)sc2ccccc21)Nc1nccs1	-24.8	8.3*	-38.5	33.8	-29.5	3.7	7.7*
Cn1c(-c2nnn(-c3ccc(F)cc3)n2)cc2ccccc21	-141.5	8.8*	.	.	-140.4	5.6	8.4*
COc1ccc(N/C(C)=C/C(=S)Nc2ccccc2)cc1	-54.2	11.5*	-10.8	.	-39.6	2.6	1.9
Cc1ccccc1CN1CCc2cc([N+](=O)[O-])ccc21	3.3	-4.8	19.2	2.9	16.0	.	.
Cc1ccc(S(=O)(=O)N(C)Cc2ccc(C(=O)N/N=C3\CC(=O)CC(C)(C)C3)cc2)cc1	-18.4	10.4*	7.5	.	-1.7	-0.7	0.4
CN(Cc1ccco1)C(=O)CCc1nc2sc3c(c2c(=O)[nH]1)CCCC3	16.8	8.2*	-2.4	-5.1	9.1	1.5	0.4
Cc1ccc(-c2csc(NC(=O)c3cc([N+](=O)[O-])ccc3N3CCOCC3)n2)cc1	-3.2	-3.9	2.5	5.2	-2.3	.	.
COc1cccc2sc(=NC(=O)CS(=O)(=O)c3ccccc3)n(C)c12	.	2.8	.	30.8	.	.	.
SMILES	697 NFkB inh	SMARCA2 act	Gli-Sufu antag	esBAF inh	Jurkat NFkB inh	SMARCA2 act conf	VP16 Luc act
C/C=C/c1ccc2c(c1)O[C@@H](CN(C)Cc1ccc(C(=O)O)cc1)[C@@H](C)CN([C@@H](C)CO)S2(=O)=O	.	.	.	-1.3	.	.	.
C[C@@H]1CCCCO[C@@H](CN(C)C(=O)Nc2ccc3c(c2)OCO3)[C@H](C)CN([C@H](C)CO)C(=O)c2cc(NC(=O)Nc3ccc(F)cc3)ccc2O1	.	.	.	2.1	.	.	.
Cc1cc(C)nc(S/C=C/C(=O)c2ccccc2F)n1	-50.1	14.1*	3.1	.	16.8	-13.1	2.4
C#CCn1c(O)c(N=NC(=O)CNC(=O)c2cccnc2)c2ccccc21	-8.5	9.8*	4.3	-7.3	13.0	-0.4	0.6
CO[C@H]1CN(C)C(=O)c2cc(NC(=O)C3CCCCC3)ccc2OC[C@H](C)N(C)C[C@@H]1C	.	.	.	-2.1	.	.	.
Cn1cc(Br)c(C(=O)Nc2sc3c(c2C(N)=O)CCC3)n1	-1.7	8.7*	-24.6	.	-40.1	2.0	6.7*
CSc1nc(SCCN(C)C)c2c3c(sc2n1)COC(C)(C)C3	3.1	8.1*	13.5	.	-8.6	4.6	0.6
Cc1ccc(OCCCCCCN2CCNCC2)c(Br)c1	-81.2	11.1*	33.1	.	-109.9	2.3	9.7*
O=C1NC(=O)/C(=C\c2ccc(O)cc2O)S1	-42.6	13.0*	-1.3	.	-11.4	6.4	2.9
CCN(CCCNC(=O)COc1cc(=O)n(CC)c2ccccc12)c1ccccc1	5.1	-1.4	17.4	-8.4	2.1	.	.
O=C1c2ccccc2C(=O)c2c(NCCCN(CCO)CCO)cccc21	0.3	15.4*	11.9	.	0.0	40.0*	-0.3
Cc1ccc(S(=O)(=O)N2CCOCC2)cc1C(=O)OCC(=O)NC1CC1	-5.4	9.3*	-8.4	-6.2	9.3	-3.9	0.3
C[C@@H]1CN([C@@H](C)CO)C(=O)c2cccc(NC(=O)Nc3ccccc3)c2O[C@H]1CN(C)S(=O)(=O)c1ccc(F)cc1	.	.	.	4.9	.	.	.
O=C(NCCc1ccccc1)NC1CCCCC1	-85.7	11.1*	-56.4	11.6	-101.2	9.0*	7.7*
O=C(CCCc1ccccc1)Nc1ccc2c(c1)OCCO2	-20.3	9.3*	-40.9	.	-96.4	4.5	8.8*
O=C(NC[C@H]1[C@H](c2ccccc2)[C@H](CO)N1Cc1ccccn1)C1CCC1	.	.	.	8.6	.	.	.
O=C1N=C(N2CCCCC2)SC1=C1CCCC1	-15.2	-1.4	-19.3	31.7	-23.4	.	.
C[C@@H]1CN([C@@H](C)CO)C(=O)c2cccc(NC(=O)NC3CCCCC3)c2O[C@H]1CN(C)CC1CCCCC1	.	.	.	-0.4	.	.	.
C/C=C/c1cnc2c(c1)C(=O)N([C@@H](C)CO)C[C@@H](C)[C@H](CN(C)C(=O)Cc1ccccn1)O2	.	.	.	-5.5	.	.	.
CO[C@@H]1CN(C)C(=O)c2cc(NC(=O)Nc3ccccc3)ccc2OC[C@H](C)N(CC2CC2)C[C@@H]1C	.	.	.	21.2	.	.	.

From PubChem BioAssay
